# About 2,700 (0.93%) of roughly 290,000 compounds were called active. No rule for the calls is given here. What follows is part of a selection rich in actives, with near analogues and random picks from the rest.
# Molecular target: Eukaryotic translation initiation factor 4H (Homo sapiens) (UniProt Q15056)
# Assay: eIF4H binding inhibition – biochemical, uHTS, fluorescence polarization, translation initiation inhibitor project, primary screen (AID 2012);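 also: calls also rest on retests at 20 µM and on dose response follow-up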
# Details: eIF4H fluorescence polarization binding assay, stronger effect = higher value
Structure (SMILES),inhibition (at 35 µM),"inhibition (confirmation average, at 20 µM) [%]"
COc1ccccc1N1CC(C(=O)Nc2nnc(SCC(=O)NCC3CCCO3)s2)CC1=O (stereo not drawn),-4% (inactive),
CCc1nnc(NC(=O)Cc2cccs2)s1,19.2% (inactive),
Cc1c(C2=CCN(S(=O)(=O)c3ccc(Cl)cc3)CC2)c2ccccc2n1C,91.5% (active),99.6
CCC(=O)Nc1ccc(C(=O)NNC(=O)c2ccc(Cl)cc2)cc1,8% (inactive),
COc1ccccc1N1CCN(S(=O)(=O)c2ccc(Cl)cc2)CC1,-8.3% (inactive),
Cc1cc(=O)oc(C)c1C(=O)Nc1cnc2ccccc2c1,78.6% (active),
Cc1cc(C)nc(N/N=C/c2ccncc2)n1,-8.8% (inactive),
Cc1cc(OC(C)C(=O)NC2CC(C)(C)NC(C)(C)C2)c2c(C)cc(=O)oc2c1 (stereo not drawn),-0.9% (inactive),
CCSc1nnc(NC(=O)c2ccc(C)cc2)s1,-9.1% (inactive),
CCCc1nc(-c2cc3cc(C)ccc3[nH]c2=O)no1,2.5% (active),79.5
O=C(Nc1nnc(S(=O)(=O)N2CCCCCC2)s1)c1cccc(Br)c1,-8.4% (inactive),
CCN(C(=O)COC(=O)c1cc(S(=O)(=O)N2CCc3ccccc32)ccc1OC)C1CCS(=O)(=O)C1 (stereo not drawn),3.9% (active),71.9
CN1/C(=C\C=C2\N=C(c3ccc(F)cc3)OC2=O)C(C)(C)c2ccccc21,128% (active),97
Cc1ccc(-n2nc3ccc(NC(=O)/C=C/c4ccco4)cc3n2)cc1C,71.7% (active),73.8
O=C(NCC(=O)N1CCN(c2ccccc2O)CC1)c1ccc2ccccc2c1,6% (inactive),
Cc1ccc(C)n1C(Cc1ccccc1)C(=O)O (stereo not drawn),83% (active),
O=C(CN(C(=O)CCC(=O)Nc1nccs1)c1ccc(F)cc1)NCc1ccc2c(c1)OCO2,-1.4% (inactive),
Cc1cc(/C=C2\SC(=O)N(C)C2=O)c(C)n1-c1cccc(C(=O)O)c1,89.5% (active),
CCOc1cnc(C(=O)NNC(=O)c2ccccc2Br)o1,85.7% (active),95
CCOc1ccc(C(=O)Nc2c3c(nn2-c2ccccc2)CS(=O)(=O)C3)cc1,-1.2% (inactive),
O=C(N/C(=C\c1ccc([N+](=O)[O-])cc1)C(=O)N1CCOCC1)c1cccc(Br)c1,7.9% (inactive),
Cc1c2cnn(CC(=O)NCCCN3CC(C)CC(C)C3)c(=O)c2c(C)n1Cc1ccc(Cl)cc1 (stereo not drawn),-3.1% (inactive),
CCOc1ccc(NC(=S)N2CCC(NC(=O)c3ccccc3)CC2)cc1,-8.9% (inactive),
O=C(CSc1ncn[nH]1)N/N=C/c1ccc(F)cc1,-1.2% (inactive),
COC(=O)c1ccc(C(=O)NC2CC(C)(C)Cc3c2cnn3-c2ccc(F)cc2)nc1 (stereo not drawn),-3.4% (inactive),
COc1ccc(N2CCN(C(=S)Nc3ccc(S(N)(=O)=O)cc3)CC2)cc1,-13.4% (inactive),

Structure (SMILES),inhibition (at 35 µM),"inhibition (confirmation average, at 20 µM) [%]"
Cc1cc(NC(=O)CCC(=O)N(CC(=O)NC2CCCC2)c2ccc(F)cc2)no1,-1.3% (inactive),
O=C(NC1CCCC1)C(=O)c1c[nH]c2ccccc12,-6.1% (inactive),
O=C(Cn1cnc2ccccc21)N/N=C/c1ccco1,69.8% (inactive),2.9
COc1ccc2[nH]c(=O)c(-c3noc(-c4ccc(F)cc4)n3)cc2c1,3.8% (inactive),
CC(Oc1ccccc1)C(=O)Nc1c2c(nn1-c1ccccc1)CS(=O)C2 (stereo not drawn),-8.2% (inactive),
Cc1cc2ccccn2c1C(=O)c1cccc(F)c1,-9.7% (inactive),
COc1ccc(C)cc1Nc1nc(C)nc2c1oc1ccccc12,-11.2% (inactive),
COc1ccc(S(=O)(=O)N2CCOC2CNC(=O)C(=O)NCc2ccc(F)cc2)cc1 (stereo not drawn),-9.2% (inactive),
O=C(CCCN1C(=O)/C(=C/c2ccco2)SC1=S)Nc1ccccc1,77.4% (inactive),3.8
CC(=O)c1ccc(N2CCN(C(=O)C3CCN(S(=O)(=O)c4ccc5c(c4)CC(C)N5C(=O)C4CC4)CC3)CC2)cc1 (stereo not drawn),-9.3% (inactive),
C=CCNC(=O)/C=C/c1ccc(C(C)C)cc1,3.9% (inactive),
CCOc1ccc(N(C)Cc2cc(=O)oc3ccc(OC)cc23)cc1,4.8% (inactive),
CCCc1cc(=O)n2[nH]c(C)c(-c3ccc(Cl)cc3)c2n1,11.3% (inactive),
O=C(Nc1ccc(F)cc1)c1ccc(S(=O)(=O)NCc2cccnc2)cc1,10.1% (inactive),
COc1cccc(C2Nc3cccc4cccc(c34)N2)c1,59.9% (active),98.5
COc1ccc(C2NC(=O)c3ccccc3N2)cc1 (stereo not drawn),7.1% (inactive),
O=C(CN1C(=O)C2C3C=CC(C3)C2C1=O)NCCc1ccccc1Cl (stereo not drawn),-10.5% (inactive),
CO/N=C(\N)c1ccc([N+](=O)[O-])cc1,0.6% (inactive),
CCCCOC(=O)c1[nH]c(C)c(C(=O)OC)c1C,4.8% (inactive),
CN(C(=O)CN1C(=O)CCSc2ccc(S(=O)(=O)N3CCCC3)cc21)c1ccccc1,-3.2% (inactive),
CS(=O)(=O)N1CCCC(C(=O)Nc2ccccc2C(F)(F)F)C1 (stereo not drawn),-2% (inactive),
COC(=O)c1cc(CNC(=O)CC(C)c2ccccc2)ccc1OC (stereo not drawn),-2% (inactive),
Cc1nnc(N(Cc2ccco2)C(=O)c2ccno2)s1,55.4% (active),
CCOC(=O)C1CCN(Cc2ccc(-c3ccccc3)cc2)CC1,3.6% (inactive),
CCC(C)[C@H](NC(=O)N1CCn2c1nc1ccccc12)C(=O)NCc1ccc(OC)cc1 (stereo partly drawn),-4.4% (inactive),
O=C(CCS(=O)(=O)c1ccc(Br)cc1)NCCc1ccc(Cl)cc1,86.1% (active),67.7

Structure (SMILES),inhibition (at 35 µM),"inhibition (confirmation average, at 20 µM) [%]"
Cc1cc(C(=O)COC(=O)C2CC2)c(C)n1-c1ccc(F)cc1,4.9% (active),52.5
COC(=O)c1sccc1NC(=O)COc1ccc(Cl)cc1,-2% (active),90
COc1ccc(CCn2c(-c3ccco3)nc3nc4ccccc4nc32)cc1OC,3.6% (inactive),
Cc1ccc(O)c(NC(=O)c2cc(-c3ccco3)on2)c1,-14.1% (inactive),
COc1ccc(C(C)NC(=S)NC2CCCCC2)cc1OC (stereo not drawn),-7.9% (inactive),
Cc1cc(C(=O)COC(=O)CNC(=O)c2ccc(F)cc2)c(C)n1Cc1ccco1,86.4% (inactive),-10.3
N[C@@H](Cc1ccccc1)C(=O)N1CCC(C(=O)NCC(=O)Nc2ccc(F)cc2)CC1,20% (inactive),
COCc1ccc(CN2CCC(Oc3ccc(C(=O)NCc4ccccn4)cc3)CC2)o1,-2.5% (inactive),
CCc1nc2cccnc2n1-c1ccc(C(=O)O)cc1,91.6% (active),89.8
COc1ccc(CC(NC(C)=O)C(=O)NC2CCN(C(=O)c3ccc(Cl)cc3)CC2)cc1 (stereo not drawn),-0.5% (inactive),
COc1ccc(N(CC(=O)NCCSCc2cccc(Cl)c2)S(C)(=O)=O)cc1,-10.9% (inactive),
O=C(Nc1ncc([N+](=O)[O-])s1)C1COc2ccccc2O1 (stereo not drawn),-6.7% (inactive),
Cc1ccc2[nH]c(=O)c(CN(C)S(=O)(=O)c3cccc4nonc34)cc2c1,-5.4% (inactive),
COc1cccc(NC(=S)NCc2ccco2)c1,22.2% (inactive),
C=CCNC(=O)CSc1nc2scc(-c3ccco3)c2c(=O)n1CC=C,49.9% (inactive),
O=C(CSc1ccc(-c2ccccn2)nn1)Nc1ccccc1,-8.7% (inactive),
O=C1c2ccccc2C(=O)N1CCOc1ccc(F)cc1,0.9% (inactive),
COC(=O)[C@@H]1CCCN1C(=O)c1cc(COc2cccc3cccnc23)on1,4.3% (inactive),
COc1ccc(-c2nc3n(c(=O)c2C#N)CCS3)c(OC)c1,5.3% (inactive),
Cc1cc(C)c2nc(-c3ccco3)cc(C(=O)O)c2c1,103% (active),
COC(=O)c1ccccc1NC(=O)CSc1n[nH]c(-c2ccncc2)n1,3.3% (inactive),
O=S(=O)(Nc1cccc(-n2cnnn2)c1)c1cnc(Cl)c(Cl)c1,-5.5% (inactive),
CCOC(=O)C(C)Sc1nnc(CSc2nc3nc(C)cc(C)n3n2)o1 (stereo not drawn),-7.5% (inactive),
CC1=C(C(=O)Nc2ccccc2)C(c2ccco2)C(C#N)=C(SCC(N)=O)N1 (stereo not drawn),10.9% (inactive),
CC(Cc1ccccc1)C(=O)N(C)Cc1ccccc1 (stereo not drawn),-2.7% (inactive),
CN(C)S(=O)(=O)c1ccc(N/C=C(\[N+](=O)[O-])S(=O)(=O)c2ccccc2)cc1,-0.3% (inactive),

Structure (SMILES),inhibition (at 35 µM),"inhibition (confirmation average, at 20 µM) [%]"
COCCn1cnc2c1c(=O)n(CC(=O)NN)c(=O)n2Cc1ccccc1,-8.7% (inactive),
COc1ccc(CCNC(=O)C(=O)NCC2OCCN2S(=O)(=O)c2cccs2)cc1OC (stereo not drawn),-4.1% (inactive),
O=C(COc1ccc(/C=N/NC(=O)c2ccc(O)cc2)cc1)Nc1ccc([N+](=O)[O-])cc1,-1.7% (active),85.6
Cc1nc(C)c(-c2nnc(-c3cccc(S(=O)(=O)N(C)C)c3)o2)cc1C(=O)NN,-1.3% (inactive),
O=c1ccn(Cc2ccccc2Cl)cc1,-2.8% (inactive),
COc1ccc(C)cc1-n1nnnc1SCC(=O)c1cc(C)n(Cc2ccco2)c1C,64.8% (active),
Cc1c(CC(=O)NCCCCCC(=O)O)c(=O)oc2cc3occ(-c4ccccc4)c3cc12,6% (inactive),
COc1cccc(CNS(=O)(=O)c2csc(C(N)=O)c2)c1,5.7% (inactive),
COc1ccccc1CNC(=O)COc1ccc(C)nc1[N+](=O)[O-],-3.5% (inactive),
CC(=O)c1cnc(SCCN2C(=O)c3ccccc3C2=O)nc1C,-11.9% (inactive),
COC(=O)CCCC1=CC2=CC(=O)C(C)(OC(=O)c3cccs3)C(=O)C2=CN1CC1CC1 (stereo not drawn),45.8% (inactive),
Cc1cc(=O)oc(C)c1C(=O)NCCN(C)Cc1ccccc1,6.6% (inactive),
O=C1OC(/C=C/c2ccccc2)=NC/1=C/c1ccco1,76.9% (inactive),4.3
Cc1cc([N+](=O)[O-])ccc1NC(=O)C1CCCO1 (stereo not drawn),-1.7% (inactive),
CNC(=O)c1sc(Nc2ccc(OCc3ccccc3)cc2)nc1C,8% (inactive),
COc1ccc2[nH]c(=O)c(C3c4cc(OC)c(OC)cc4CCN3C(=O)c3ccco3)cc2c1 (stereo not drawn),-6.8% (inactive),
O=C(NCc1ccccc1Cl)C1CCN(S(=O)(=O)c2cccc3nonc23)CC1,9.7% (inactive),
CN(C(=O)C1CCN(c2ncnc3c2nc2n3CCCCC2)CC1)C1CCCCC1,-2.5% (inactive),
Oc1ccc(N=Cc2sc3ccccc3c2Cl)cc1,105% (active),73.8
Cc1cc(CNC(=O)C2CCC(=O)N(CCc3ccc(Cl)cc3)C2)no1 (stereo not drawn),-0.4% (inactive),
COCC1CCN(C(=O)C2CCC(=O)N(Cc3cccc(C(F)(F)F)c3)C2)CC1 (stereo not drawn),-2.7% (inactive),
CCOc1ccc(NC(=O)c2ccc(NC(=O)C3CCCO3)cc2)cc1 (stereo not drawn),-9.4% (inactive),
CCNCc1cc2cc(C)ccc2[nH]c1=O,24% (inactive),
